Test results reported in the supplement of paper PMC9950053.
Counter-ions that a name gives are not always drawn.

Each molecule was assayed on Danio rerio larvae (5 dpf) (assay: startle (activity period 16 minus period 15, 20-s interval sound) minus DMSO control (percentage points); higher = stronger startle response than DMSO larvae). Conditions: 10 µM; exposure time: 3 h pre-incubation + 3 h imaging.
Protocol: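 Wild-type 5 dpf zebrafish larvae (n=48 per drug, 96-well plates, 28.5 °C) were exposed to Tocris FDA-approved library compounds at 10 µM (0.1% DMSO) for 3 h before and 3 h during imaging. Images were taken every 6 s during visual and acoustic stimuli, and larvae were tracked with Z-LaP Tracker. Each measure is the treated-group mean minus the DMSO control mean (n=844), in percentage points. This mapping covers compounds with 5-character plate codes.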
In the case of `COc1ccc(C(CN(C)C)C2(O)CCCCC2)cc1` (stereo unspecified) [Venlafaxine hydrochloride], the startle is reported as -6.7.
